Measured values from the supplement of paper PMC11219838.

system: Ditylenchus dipsaci; test: proportion of mobile D. dipsaci (mixed stage) relative to DMSO control (fraction of DMSO control); higher = more viable, less nematicidal, active = 0.86 or less; extreme values may be limits of the assay; settings: 60 µM; 5 days; temperature: 20 °C
Outline: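 Ditylenchus dipsaci nematodes were cultured on pea plants in Gamborg B-5 agar, then extracted into water through a filter funnel, and roughly 20 worms in distilled water were placed in each well of a 96-well plate. Compound was pinned in to a final concentration of 60 µM (0.6% v/v DMSO), and the sealed plates were shaken at 200 rpm for 5 days at 20 °C. Mobile worms were counted under the microscope after 2 µL of 1 M NaOH was added. Mobility is given relative to DMSO controls as the mean of two biological replicates.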

Structure (SMILES)	proportion of mobile D. dipsaci
Cc1cccc(-c2nnc(SCC(=O)NC(C)c3ccccc3)o2)c1 (centres undefined)	1 (inactive)
CN(C)c1ccc(-c2nnc(SCc3ccccc3)o2)cc1	1 (inactive)
Cc1cc(OCc2nc(-c3ccccn3)no2)ccc1Cl	1 (inactive)
COc1ccccc1-c1nnc(SCC(=O)Nc2ccc(Br)cn2)o1	1 (inactive)
Clc1ccc(SCc2nc(-c3ccccn3)no2)cc1	1 (inactive)
Cc1ccc(-c2nc(-c3ccncc3)no2)cc1Cl	1 (inactive)
CCCc1ccc(-c2nc(-c3cccnc3)no2)cc1	0.562 (active)
COc1ccccc1OCc1nc(-c2cccc(C)c2)no1	1 (inactive)
Cc1ccc(-c2nc(-c3ccccc3Cl)no2)c(Cl)c1	1 (inactive)
COc1ccccc1-c1nnc(SCc2ccccc2C#N)o1	1 (inactive)
Fc1ccccc1OCc1nc(-c2ccc(Cl)cc2)no1	1 (inactive)
COc1ccc(-c2noc(COc3ccc(F)cc3)n2)cc1	1 (inactive)
Cc1cc(C)cc(OCc2nc(-c3ccccc3Cl)no2)c1	1 (inactive)
Cc1ccc(-c2noc(CSc3nc4ccccc4[nH]3)n2)cc1	1 (inactive)
Cc1ccc(-c2noc(-c3ccc(C)cc3)n2)cc1	1 (inactive)
Brc1ccc(-c2noc(COc3ccc4c(c3)OCO4)n2)cc1	1 (inactive)
C#CCOc1ccc(-c2nc(-c3ccccc3)no2)cc1	1 (inactive)
c1ccc(-c2noc(COc3ccc4c(c3)CCCC4)n2)cc1	1 (inactive)
Cc1ccc(-c2nnc(SCC(=O)Nc3cc(C)c(C)cc3Br)o2)cc1	1 (inactive)
Cc1cc(C)cc(NC(=O)CSc2nnc(-c3ccccc3)o2)c1	1 (inactive)

Structure (SMILES)	proportion of mobile D. dipsaci
COc1cccc(-c2nc(-c3ccc(C)cc3)no2)c1	1 (inactive)
Cc1cccc(-c2noc(-c3ccccc3Cl)n2)c1	1 (inactive)
Cc1cccc(-c2noc(-c3ccccc3F)n2)c1	1 (inactive)
Clc1ccccc1-c1noc(-c2ccccc2Cl)n1	1 (inactive)
CCOc1ccccc1-c1nc(-c2ccc(NC(=O)c3ccncc3)cc2)no1	1 (inactive)
Cc1cccc(OCc2nc(-c3ccncc3)no2)c1C	1 (inactive)
Cc1cccc(-c2noc(C3CCCCC3)n2)c1	1 (inactive)
Fc1cccc(-c2nc(-c3ccccc3)no2)c1	1 (inactive)
COc1ccc(-c2noc(-c3ccccc3C)n2)cc1	1 (inactive)
COc1nc(C)ccc1-c1noc(-c2ccccc2Cl)n1	1 (inactive)
CCOc1ccccc1-c1nc(-c2cccc(C)c2)no1	1 (inactive)
Clc1ccc(-c2noc(-c3cccnc3)n2)cc1	1 (inactive)
CCCCC(=O)Nc1ccccc1-c1nc(-c2ccccn2)no1	1 (inactive)
COc1ccc(-c2noc(-c3ccc(Cl)cc3Cl)n2)cc1	1 (inactive)
Cc1cccc(-c2noc(COc3ccc(C)c(C)c3)n2)c1	1 (inactive)
CCNC(=O)c1ccccc1-c1nc(-c2ccc(OC)cc2)no1	1 (inactive)
Cc1ccc(-c2nnc(SCC(=O)Nc3ccccc3)o2)cc1	1 (inactive)
CCOc1cc(-c2nc(-c3ccccc3C)no2)cc(OCC)c1OCC	1 (inactive)
CCSc1nnc(-c2ccc(Cl)cc2Cl)o1	0.739 (active)
